Most compounds without a hit are left out; they make up all but 1.1% or so of the library.
LDHA block: blocks human lactate dehydrogenase A; P00338; purified LDHA, NADH/diaphorase-resazurin fluorescence; stronger effect = lower value; activity change, % (values are at about 110 or 230 µM); 0.15% of 480,000 active; AID 1347041; in the data active = activity change below about -30%; inconclusive = mostly about -25% to -30%;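 also: plate controls were DMSO wells for no effect and wells without enzyme for full effect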
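Enzyme activity of human lactate dehydrogenase 5 (2 nM; 0.06 mM NADH, 0.2 mM pyruvate, 5 min, RT) is measured via a resazurin/diaphorase fluorescence readout of residual NADH.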
a7 integrin act: activators of alpha7 integrin expression for muscular dystrophy; 0.064% of 350,000 active; alpha7betagal myoblasts, beta-gal FDG fluorescence, 48 h; Potency, µM (titrated, usually from 38.3 µM), inactives show at the top dose activation, hits mostly activators;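 also: potency is read from the fitted curve at half-maximal effect; 100% = response of the positive control SU9516; nearly all actives have a fitted effect of over 60% in size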
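Alpha7betagal+/- myoblasts (passage 13) were plated 16-24 hr, then exposed to compounds (1:260 dilution of DMSO stock) for 48 hours at 37C. After MPER lysis, β-galactosidase reporter activity was read as FDG fluorescence (ex 480/em 540) after 30 minutes.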
GALK inh: galactokinase (human) inhibition; P51570; Purified GALK, Kinase-Glo residual ATP luminescence; Potency, µM (highest dose often 57.5 µM), without a hit: top-dose activity change, negative = inhibition, most hits filed as inhibitors; 0.007% of 270,000 active; also: potency is read from the fitted curve at half-maximal effect
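ATP-depletion format; final 35 uM ATP, 100 uM D-galactose, 5 nM enzyme; pH 8.0 HEPES/Mg2+ buffer; 60 min RT; luminescence read 10 min after detection reagent.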
TrxR1 substrate: rat thioredoxin reductase 1 substrate activity. O89049. purified TrxR1 substrate turnover, NADPH consumption readout. Potency, µM (top dose mostly 114 µM), inactives show top-dose activity change, negative = substrate turnover. 0.01% of 390,000 active. AID 588456; also: potency is read from the fitted curve at half-maximal effect; nearly all actives have a fitted effect of over 50% in size
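Rat TrxR1, dispensed at 90 nM, was prereduced with 400 uM NADPH (final) for 5 min at ~22 deg C, then incubated with compound 15 min before 400 uM selenite. A first-read NADPH fluorescence drop versus no-compound background flagged substrates.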
PI4K2A inh: inhibitors of human PI4K2A. activity change, negative = inhibition, % at 76.9 µM. purified PI4K2A, ADP-Glo luminescence, 1 h; stronger effect = lower value. 0.13% of 420,000 active. Q9BTU6; in the data active = activity change below about -50%; inconclusive = mostly about -30% to -49%;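 also: -100% = wells without enzyme as full effect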
Target sequence (Q9BTU6 whole entry, looked up): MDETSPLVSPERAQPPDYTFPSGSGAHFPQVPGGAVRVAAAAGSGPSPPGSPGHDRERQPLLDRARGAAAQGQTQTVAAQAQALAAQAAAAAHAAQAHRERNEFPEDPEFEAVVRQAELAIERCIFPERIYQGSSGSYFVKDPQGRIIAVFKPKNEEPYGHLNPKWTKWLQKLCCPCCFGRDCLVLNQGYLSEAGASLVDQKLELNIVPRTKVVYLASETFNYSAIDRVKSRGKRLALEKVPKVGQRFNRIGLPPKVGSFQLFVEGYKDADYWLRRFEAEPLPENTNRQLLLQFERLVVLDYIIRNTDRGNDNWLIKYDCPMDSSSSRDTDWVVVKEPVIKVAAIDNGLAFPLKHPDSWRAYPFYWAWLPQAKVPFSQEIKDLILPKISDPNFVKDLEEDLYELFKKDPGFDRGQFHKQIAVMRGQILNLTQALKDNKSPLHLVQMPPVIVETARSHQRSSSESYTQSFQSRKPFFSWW
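PI4K2A activity was measured by ADP-Glo luminescence: enzyme (4 ug/mL stock) and phosphatidylinositol (1.2 mM stock) in Tris pH 7.5/MgCl2/EGTA/Triton X-100 buffer were reacted with ATP (300 microM stock) for one hour at ambient temperature.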
rTrxR1 inhibitor: inhibitors of rat thioredoxin reductase 1. O89049. recombinant rTrxR1, NADPH fluorescence consumption, selenite substrate. Potency, µM (series often up to 114 µM), inactives show at the highest dose activity change, negative = inhibition, most hits filed as inhibitors. 1% of 390,000 active; also: potency is read from the fitted curve at half-maximal effect; nearly all actives have a fitted effect of over 65% in size
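Rat TrxR1 (90 nM in the dispensed reagent) was pre-reduced with 400 uM NADPH for 5 min at room temperature, then incubated with compound for 15 min. After 400 uM selenite was added, NADPH fluorescence (Ex 340/Em 450 nm) was followed for 8 min.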
Numbers without * were called inactive; i = inactive; ? = inconclusive; . = not tested or not shown; ! = not confirmed by another sample; [ ] = dose if it differs, or a comment. Unless noted, calls follow the shape of the dose curve; as a rule, active = well fitted curve in the direction sought with a large enough effect; inconclusive = small, poorly fitted or top-dose-only effect, or another doubt; inactive = no such curve, though single readings can be large; an effect the other way counts as inactive or inconclusive. Unless noted, % is scaled to controls: 0 for no effect and ±100 for the full control effect.

SMILES	LDHA block	a7 integrin act	GALK inh	TrxR1 substrate	PI4K2A inh	rTrxR1 inhibitor
COc1cc2oc(=O)c(CC(=O)NCCc3ccccc3F)c(C)c2cc1OC	-11	.	.	470%	2	?
CCOc1ccc(C(c2c(O)nc(SC)[nH]c2=O)c2c(O)nc(SC)[nH]c2=O)cc1	-1	-2%	.	-1%	-14	28µM*
COc1ccccc1OCC(=O)Nc1ccc(C(=O)Nc2ccccc2C(=O)O)cc1	-4	25%	.	.	5	.
O=C(N/N=C/C=C/c1ccco1)c1ccncc1	4	25%	1%	-14%	-12	40µM*
On1nnc2c1ccc1nnn(O)c12	8	.	.	.	.	.
Cc1ccc(S(=O)(=O)CC(=O)N(CCCN2CCOCC2)c2nc3c(F)cccc3s2)cc1	-6	7%	.	-5%[57.1 µM]	0	-6%[57.1 µM]
CC1CN(C2CCN(S(=O)(=O)c3ccc(F)cc3)CC2)CC(C)O1 (stereo unspecified)	-21	18%	2%	-2%	6	-11%
O=C(CCN1CCOCC1)c1ccc2c(c1)OCCO2	-1	-56%	-2%	7%	11	4µM*
CCC(C)NC(=O)/C(C#N)=C/c1c(C)[nH]c2ccccc12 (stereo unspecified)	3	.	.	.	.	.
O=C(NP(=O)(N1CCOCC1)N1CCOCC1)C1=C(N2CCOCC2)/C(=C\c2ccccc2)CC1	1	-21%	-1%	41%	10	14µM*
O=C(CCS(=O)(=O)c1ccccc1)N(CCCN1CCOCC1)c1nc2ccc(F)cc2s1	-4	30%	.	8%	2	7.1µM*
O=C(c1nc(-c2cccnc2)no1)N1CCN(c2ccc(F)cc2)CC1	-33*	.	.	.	.	.
Cc1nc2c(C)cccn2c1/C(O)=C1\C(=O)C(=O)N(CCN(C)C)C1c1ccc(Br)cc1 (stereo unspecified)	3	.	.	.	.	.
CC(=O)Nc1nonc1-c1nc2ccccc2n1N(C(C)=O)C(C)=O	-21	-10%	2%	24%	1	56µM*
O=C(Nc1cccc(C(F)(F)F)c1)c1ccc2nc(-c3ccco3)c(-c3ccco3)nc2c1	11	-14%	-3%	-5%	-53*	5µM*
N#CC1=C(N)SC(N)=C(C#N)C1c1ccnc2ccccc12	18	-13%	2%	2%	-5	32µM*
C=C(C)CSc1nc2c(c(=O)n(C)c(=O)n2C)n1CCCc1ccccc1	10	.	.	.	.	.
Cc1cc(Cl)ccc1OCCCC(=O)N1CCN(C(=O)c2ccco2)CC1	-7	8%	7%	-1%[57.1 µM]	-5	28µM*
CCc1ccccc1NC(=O)C1CCCN(c2cnc3ccccc3n2)C1 (stereo unspecified)	0	.	.	.	.	.
O=C(N/N=C/c1ccc([N+](=O)[O-])o1)c1ccncc1	5	-38%	0%	-20%	-2	-69%
NC(=O)/C(=C/c1ccco1)NC(=O)c1ccc(Br)o1	9	21%	.	-4%	-9	11µM*
COc1ccc(CNC(=O)C(=O)Nc2ccc(C)cc2C)cc1	-31*	.	.	.	.	.
CCc1nc2ccccc2c(=O)n1NC(=O)c1c(O)c2ccccc2n(CC)c1=O	-40*	13%	-1%	7%[57.1 µM]	1	11%[57.1 µM]
Cc1cc(C)nc(Sc2ccc([N+](=O)[O-])cc2[N+](=O)[O-])n1	1	-44%	1%	-15%	3	10µM*
C=CCN1c2ccccc2C(=O)C(C)S1(=O)=O (stereo unspecified)	2	-2%	.	-1%	0	-7%
SMILES	LDHA block	a7 integrin act	GALK inh	TrxR1 substrate	PI4K2A inh	rTrxR1 inhibitor
COc1ccc(-c2nonc2NC(=O)Cc2cccc3ccccc23)cc1	-3	.	.	.	.	.
O=C1OC(NC(=O)c2ccccc2)C(n2cc(CO)nn2)=C1Cl (stereo unspecified)	5	-30%	-4%	9%[57.1 µM]	-18	10µM*
O=C(NC(C1CC1)C1CC1)c1cc(F)c(Cl)cc1Cl	0	.	.	.	.	.
CC(=O)NC(=S)Nc1ccc(NC(=S)NC(=O)/C=C/c2ccco2)cc1	6	-40%	.	-9%	?	-43%
O=C(NCCCO)Nc1ccc2nc(-c3ccco3)c(-c3ccco3)nc2c1	.	.	-4%	.	.	.
COCCOC(=O)/C(=C/c1ccc(OC(=O)c2ccccc2)cc1)C(C)=O	1	45%	.	0%	1	?
CC(=O)c1cn(CC(=O)Nc2ccncc2)c2ccccc12	2	.	.	.	.	.
CSCCC(NC(=O)c1ccc(Cl)cc1Cl)C(=O)Nc1cccc(C(C)=O)c1 (stereo unspecified)	-2	.	.	.	.	.
O=C(NC(N1CCOCC1)C(Cl)(Cl)Cl)c1ccc(F)cc1 (stereo unspecified)	-10	5%	4%	13%[57.1 µM]	7	-38%
CCOC(=O)c1ccc(NC(=O)c2nc(S(=O)(=O)Cc3ccccc3)ncc2Cl)cc1	-3	-76%	-1%	6%	-7	6.3µM*
COc1ccc(C(=O)Nc2cccc(NC(C)=O)c2)cc1Br	6	.	.	.	.	.
Fc1ccc(CNc2nc(-c3ccco3)cc(C(F)(F)F)n2)cc1	2	-34%	-1%	0%	0	25µM*
O=C(NCc1cccnc1)c1ccccc1NS(=O)(=O)c1ccc2[nH]c(=O)[nH]c2c1	0	.	.	.	.	.
CC(C)CC(NC(=O)c1ccn(C)c(=O)c1)c1ccccc1 (stereo unspecified)	6	.	.	.	.	.
Cc1oc(-c2cccs2)nc1CC(=O)N1CCOC(C)C1 (stereo unspecified)	-3	.	.	.	.	.
COc1ccc(-c2nnc(SCC(=O)Nc3c(C)cccc3C)nc2-c2ccc(OC)cc2)cc1	-6	.	.	-10%	-3	-14%
COc1ccc(/C=N/N=C2/NC(=O)C(CC(=O)O)S2)cc1OCc1ccccc1Cl (stereo unspecified)	-14	16%	-2%	-15%	1	5%[57.1 µM]
Cc1cc(Br)ccc1NC(=O)CN(C)Cc1nc2ccccc2o1	10	.	.	.	.	.
O=C(NC1CCCC1)c1cnn2c(C(F)(F)F)cc(-c3ccco3)nc12	2	-32%	-1%	17%	9	?
CCc1ccccc1NC(=O)c1c(NC(=O)c2ccccc2)sc2c1CCCC2	-2	.	.	81%	-1	89µM*
O=C(CCl)Nc1ccccc1Sc1ccccc1	0	-62%	1%	-3%	4	40µM*
O=C(CCNc1ccc(F)cc1)c1ccco1	0	-46%	0%	-4%	4	11µM*
Brc1cccc[n+]1CCCC[n+]1ccccc1Br	-62*	.	.	-13%	.	?
CN(Cc1ccco1)S(=O)(=O)c1nnc(NC(=O)c2ccccc2Cl)s1	-5	-21%	3%	2%	-16	25µM*!
Cc1ccccc1Nc1nc2c(c(=O)[nH]c(=O)n2C)n1CC(=O)O	31	.	.	.	.	.

Source: PubChem BioAssay (National Center for Advancing Translational Sciences (NCATS))
